Data from PubChem BioAssay (EPA / NIEHS).
Active and inactive are the calls of the source. How the source made its calls: active means hit-call score of the fitted dose curve at least 0.9, where 1 is the maximum; inactive means score below 0.9.

How the values were obtained:
[1] = ATG_CRE_CIS: Attagene CIS-FACTORIAL HepG2 Assay for human cAMP Responsive Element (CRE) binding protein 3 (AID 2282926); conditions: HepG2 CRE cis-reporter, Attagene multiplexed mRNA; actives raise or lower the signal
Procedure, shortened: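 Transfected HepG2 were treated for 24 hours, then RNA was extracted and reporter cDNA amplified with sequence-specific primers. Labelled fragments were separated by capillary electrophoresis, and the CRE signal was fitted bidirectionally with DMSO as baseline.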

[2] = biological target: CCAAT/enhancer-binding protein beta (Homo sapiens) (UniProt P17676); assay: ATG_C_EBP_CIS: Attagene CIS-FACTORIAL HepG2 Assay for human CCAAT/Enhancer Binding Protein (C/EBP) beta (AID 2282927); conditions: HepG2 Attagene cis-factorial transcription factor reporter; actives raise or lower the signal
Sequence of CCAAT/enhancer-binding protein beta (Homo sapiens) (P17676 whole entry, looked up): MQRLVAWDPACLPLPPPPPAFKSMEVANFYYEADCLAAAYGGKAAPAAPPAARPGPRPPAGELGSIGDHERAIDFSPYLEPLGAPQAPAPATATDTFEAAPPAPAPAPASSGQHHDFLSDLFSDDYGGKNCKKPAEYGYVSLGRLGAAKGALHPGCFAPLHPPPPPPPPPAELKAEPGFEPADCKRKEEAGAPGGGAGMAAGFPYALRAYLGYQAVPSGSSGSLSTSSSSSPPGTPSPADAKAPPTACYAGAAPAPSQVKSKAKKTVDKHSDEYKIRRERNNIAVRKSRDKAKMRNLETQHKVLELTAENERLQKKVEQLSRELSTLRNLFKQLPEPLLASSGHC
Procedure, shortened: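 Transiently transfected HepG2 (MRTU library, endogenous TF-driven promoters); 24 h dosing; total RNA → oligo(dT) RT → PCR → 6-FAM primer extension → HpaI digest → CE; fit bidirectionally vs DMSO.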

[3] = ATG_DR4_LXR_CIS: Attagene CIS-FACTORIAL HepG2 Assay for human Liver X Receptor (LXR), DR4 submotif (AID 2282929); conditions: HepG2 Attagene DR4 cis-reporter, mRNA transcription; actives raise or lower the signal
Procedure, shortened: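 HepG2 cells transiently transfected with cis-promoter-driven multiplexed reporter units (DR4 element) were dosed for 24 h. Reporter mRNA was quantified by RT-PCR, fluorescent primer extension, HpaI digestion and capillary electrophoresis; bidirectional fitting versus DMSO baseline.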

[4] = biological target: Aryl hydrocarbon receptor (Homo sapiens) (UniProt P35869); assay: ATG_Ahr_CIS: Attagene CIS-FACTORIAL HepG2 Assay for human Aryl Hydrocarbon Receptor (Ahr) (AID 2282930); conditions: HepG2 AhR cis-factorial reporter transcription; actives raise or lower the signal
Sequence of Aryl hydrocarbon receptor (Homo sapiens) (P35869 whole entry, looked up): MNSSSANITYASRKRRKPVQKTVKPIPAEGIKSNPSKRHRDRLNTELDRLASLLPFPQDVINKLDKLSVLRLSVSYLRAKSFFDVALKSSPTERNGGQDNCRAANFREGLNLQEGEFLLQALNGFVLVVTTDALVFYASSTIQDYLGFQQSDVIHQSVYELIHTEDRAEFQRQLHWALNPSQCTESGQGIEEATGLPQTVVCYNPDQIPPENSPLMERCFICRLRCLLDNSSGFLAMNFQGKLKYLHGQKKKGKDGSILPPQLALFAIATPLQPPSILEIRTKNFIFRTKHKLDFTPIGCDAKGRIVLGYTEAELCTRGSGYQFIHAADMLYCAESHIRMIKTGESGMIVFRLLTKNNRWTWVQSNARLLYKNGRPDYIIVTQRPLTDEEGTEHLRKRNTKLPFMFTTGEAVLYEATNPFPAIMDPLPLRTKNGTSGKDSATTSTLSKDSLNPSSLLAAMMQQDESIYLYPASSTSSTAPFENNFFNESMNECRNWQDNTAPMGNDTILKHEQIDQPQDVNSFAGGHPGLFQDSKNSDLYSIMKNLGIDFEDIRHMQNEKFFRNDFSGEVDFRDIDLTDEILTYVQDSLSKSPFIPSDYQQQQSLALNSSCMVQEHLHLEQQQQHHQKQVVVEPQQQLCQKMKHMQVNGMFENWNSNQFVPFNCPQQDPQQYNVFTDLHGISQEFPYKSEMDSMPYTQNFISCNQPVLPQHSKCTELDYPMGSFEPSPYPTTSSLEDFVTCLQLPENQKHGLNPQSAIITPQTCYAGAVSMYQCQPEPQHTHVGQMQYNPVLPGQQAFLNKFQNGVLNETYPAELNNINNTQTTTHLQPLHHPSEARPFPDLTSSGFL
Procedure, shortened: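 Read-out: reporter mRNA quantified by RT-PCR with fluorescent primer extension and capillary electrophoresis. Human HepG2 liver cells carried transfected cis-promoter reporter units and were exposed to chemical for 24 h; gain or loss fitted relative to DMSO.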

[5] = ATG_AP_1_CIS: Attagene CIS-FACTORIAL HepG2 Assay for human Activator Protein 1 (AP-1) (AID 2282931); conditions: HepG2 Attagene cis-factorial AP-1 reporter mRNA; actives raise or lower the signal
Procedure, shortened: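 HepG2 cells transiently transfected with cis-element-driven multiplex reporter units; 24 h compound exposure. Reporter mRNA quantified by RT-PCR, FAM-labelled fragments resolved by capillary electrophoresis; bidirectional fit versus DMSO baseline.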

[6] = ATG_AP_2_CIS: Attagene CIS-FACTORIAL HepG2 Assay for human Activator Protein 2 (AP-2) (AID 2282932); conditions: HepG2 AP-2 cis-reporter, Attagene transcription factor profiling; actives raise or lower the signal
Procedure, shortened: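 Multiplexed mRNA reporter assay in HepG2: cis-regulated units report endogenous factor activity after 24 h treatment. Fluorescence from capillary electrophoresis of RT-PCR products gives the signal, with DMSO as baseline.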

[7] = ATG_BRE_CIS: Attagene CIS-FACTORIAL HepG2 Assay for human Bone Morphogenetic Protein (BMP) Response Element (BRE) (AID 2282933); conditions: HepG2 BMP response element reporter, Attagene transcription factor profiling; actives raise or lower the signal
Procedure, shortened: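 Transient MRTU transfection of human HepG2 liver cells; 24 h compound treatment; total RNA isolated, reverse-transcribed, PCR-amplified, 6-FAM labelled, HpaI-cut, capillary electrophoresis. DMSO = negative control/baseline, bidirectional fit.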

[8] = biological target: Transcription factor E2F1 (Homo sapiens) (UniProt Q01094); assay: ATG_E2F_CIS: Attagene CIS-FACTORIAL HepG2 Assay for human E2F Transcription Factor 1 (AID 2282935); conditions: HepG2 Attagene cis-reporter, E2F reporter RNA transcripts; actives raise or lower the signal
Sequence of Transcription factor E2F1 (Homo sapiens) (Q01094 whole entry, looked up): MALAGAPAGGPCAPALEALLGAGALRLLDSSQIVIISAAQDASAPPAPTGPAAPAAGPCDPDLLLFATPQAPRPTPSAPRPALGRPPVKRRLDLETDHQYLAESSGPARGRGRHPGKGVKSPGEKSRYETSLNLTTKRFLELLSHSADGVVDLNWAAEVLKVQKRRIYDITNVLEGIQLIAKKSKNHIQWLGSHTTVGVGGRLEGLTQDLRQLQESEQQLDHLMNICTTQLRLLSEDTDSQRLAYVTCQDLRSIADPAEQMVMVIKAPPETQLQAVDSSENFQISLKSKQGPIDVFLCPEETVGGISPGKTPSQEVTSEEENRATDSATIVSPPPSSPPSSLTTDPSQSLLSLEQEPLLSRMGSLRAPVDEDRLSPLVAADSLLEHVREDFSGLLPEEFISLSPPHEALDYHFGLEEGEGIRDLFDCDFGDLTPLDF
Procedure, shortened: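 Measures reporter transcript levels via RT-PCR with capillary electrophoresis detection in HepG2 cells harboring cis-regulated reporter units; 24 h post-dose; bidirectional curve fitting with DMSO as baseline.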

[9] = ATG_M_61_CIS: Attagene CIS-FACTORIAL HepG2 Assay for M61 Transcription Factor (Internal Marker) (AID 2282937); conditions: HepG2 Attagene CIS-FACTORIAL M61 internal marker reporter; actives raise or lower the signal
Procedure, shortened: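 HepG2 cells transiently transfected with cis-element-driven multiple reporter transcription units, dosed for 24 h. Reporter mRNA measured by RT-PCR, 6-FAM primer-extension labelling, HpaI digestion and capillary electrophoresis; bidirectional fit versus DMSO baseline.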

[10] = ATG_EGR_CIS: Attagene CIS-FACTORIAL HepG2 Assay for human Early Growth Response 1 (EGR1) (AID 2282938); conditions: HepG2 Attagene CIS-FACTORIAL EGR reporter mRNA; actives raise or lower the signal
Procedure, shortened: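 HepG2 cells transiently transfected with cis-promoter-driven multiplexed reporter transcription units; reporter mRNA measured 24 h after compound dosing by RT-PCR, 6-FAM primer extension, HpaI digestion and capillary electrophoresis. Bidirectional fit versus DMSO baseline.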

[11] = ATG_M_19_CIS: Attagene CIS-FACTORIAL HepG2 Assay for M19 Transcription Factor (Internal Marker) (AID 2282939); conditions: HepG2 Attagene CIS-FACTORIAL M19 internal marker reporter; actives raise or lower the signal
Procedure, shortened: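 Transfect HepG2 with MRTU reporter library → dose chemical, 24 h → isolate total RNA, reverse-transcribe with oligo(dT) → PCR, 6-FAM label, HpaI cut (2 h, 37 C) → capillary electrophoresis. Bidirectional fit vs DMSO.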

[12] = ATG_ERE_CIS: Attagene CIS-FACTORIAL HepG2 Assay for Estrogen Response Element (ERE) (AID 2282940); conditions: HepG2 ERE cis-reporter, Attagene RNA transcript; actives raise or lower the signal
Procedure, shortened: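 Transient MRTU transfection of human HepG2; cis-element promoters; 24 h dosing; total RNA → RT (oligo dT) → PCR → 6-FAM primer extension → HpaI digest → CE fluorescence. Bidirectional fit, DMSO baseline.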

[13] = ATG_Ets_CIS: Attagene CIS-FACTORIAL HepG2 Assay for human Erythroblast Transformation Specific (ETS) (AID 2282941); conditions: HepG2 ETS cis-reporter transcription, actives raise or lower the signal
Procedure, shortened: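 After transient cis-reporter transfection, HepG2 cells receive test chemical for 24 h. Reporter mRNA levels, measured by RT-PCR and capillary electrophoresis fluorescence, are analysed bidirectionally relative to the DMSO baseline.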

[14] = biological target: Hepatocyte nuclear factor 3-beta (Homo sapiens) (UniProt Q9Y261); assay: ATG_FoxA2_CIS: Attagene CIS-FACTORIAL HepG2 Assay for human Forkhead box A2 (FOXA2) (AID 2282942); conditions: HepG2 cis-reporter transcription factor activity, 24 h; actives raise or lower the signal
Sequence of Hepatocyte nuclear factor 3-beta (Homo sapiens) (Q9Y261 whole entry, looked up): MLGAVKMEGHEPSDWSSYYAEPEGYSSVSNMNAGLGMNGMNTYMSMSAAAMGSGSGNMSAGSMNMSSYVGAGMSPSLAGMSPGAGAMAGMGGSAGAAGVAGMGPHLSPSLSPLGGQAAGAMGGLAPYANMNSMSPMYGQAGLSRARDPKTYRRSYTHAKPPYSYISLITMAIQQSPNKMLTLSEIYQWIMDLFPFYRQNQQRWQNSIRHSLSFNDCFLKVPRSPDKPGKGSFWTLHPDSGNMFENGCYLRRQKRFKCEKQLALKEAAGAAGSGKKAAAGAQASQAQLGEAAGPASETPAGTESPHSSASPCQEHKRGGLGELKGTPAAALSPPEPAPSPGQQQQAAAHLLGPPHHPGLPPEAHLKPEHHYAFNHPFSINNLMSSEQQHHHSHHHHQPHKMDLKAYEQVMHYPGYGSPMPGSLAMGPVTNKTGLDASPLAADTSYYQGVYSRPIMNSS
Procedure, shortened: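 HepG2 cells transiently transfected with multiple cis-regulated reporter transcription units, dosed for 24 h. Reporter mRNA measured by RT-PCR, 6-FAM labelling, HpaI digestion and capillary electrophoresis; bidirectional fitting against DMSO baseline.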

[15] = ATG_FoxO_CIS: Attagene CIS-FACTORIAL HepG2 Assay for human Forkhead box O (FoxO) (AID 2282943); conditions: HepG2 Attagene cis-reporter, FoxO element, mRNA; actives raise or lower the signal
Procedure, shortened: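 Read-out: fluorescence of 6-FAM-labelled reporter cDNA fragments resolved by capillary electrophoresis. Transiently transfected HepG2 cells were dosed for 24 h; activity fitted in both directions relative to DMSO controls.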

[16] = ATG_GATA_CIS: Attagene CIS-FACTORIAL HepG2 Assay for human GATA Binding Protein (AID 2282944); conditions: HepG2 GATA cis-element reporter, Attagene multiplex mRNA; actives raise or lower the signal
Procedure, shortened: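 Transient MRTU transfection, HepG2, 24 h compound exposure. Total RNA → oligo(dT) RT → PCR → 6-FAM primer extension → HpaI cut → CE. Bidirectional fit vs DMSO.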

[17] = ATG_GLI_CIS: Attagene CIS-FACTORIAL HepG2 Assay for human Zinc Finger Protein GLI1 (AID 2282945); conditions: HepG2, Attagene cis-factorial reporter mRNA, GLI element; actives raise or lower the signal
Procedure, shortened: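 Transiently transfected HepG2 cells report endogenous transcription factor activity via cis-element-driven reporter units. After 24 h compound exposure, reporter mRNA was measured by RT-PCR with capillary electrophoresis; bidirectional fitting against DMSO baseline.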

[18] = ATG_E_Box_CIS: Attagene CIS-FACTORIAL HepG2 Assay for human Enhancer Box (E-box) (AID 2282936); conditions: HepG2 E-box cis-reporter transcription, actives raise or lower the signal
Procedure, shortened: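 First, HepG2 cells receive multiple cis-regulated reporter constructs by transient transfection. Next, chemicals are applied for 24 h. Finally, reporter mRNA is quantified via RT-PCR and capillary electrophoresis, with DMSO as baseline.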

[19] = ATG_CMV_CIS: Attagene CIS-FACTORIAL HepG2 Assay for human CMV (Internal Marker) (AID 2282928); conditions: HepG2 CMV promoter reporter, transcription factor profiling; actives raise or lower the signal;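 further: endpoint acts as a background internal control marker rather than a target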
Procedure, shortened: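 Cell system: HepG2, transiently transfected multiple reporter units under cis promoters. Exposure: 24 h. Detection: RT-PCR, FAM labeling, HpaI digestion, capillary electrophoresis. Analysis: bidirectional, DMSO baseline.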

[20] = biological target: Retinoic acid receptor alpha (Homo sapiens) (UniProt P10276); assay: ATG_DR5_RAR_CIS: Attagene CIS-FACTORIAL HepG2 Assay for human Retinoic Acid Receptor Alpha (RARE), DR5 submotif (AID 2282934); conditions: HepG2 Attagene cis-factorial RARE DR5 reporter, mRNA; actives raise or lower the signal
Sequence of Retinoic acid receptor alpha (Homo sapiens) (P10276 whole entry, looked up): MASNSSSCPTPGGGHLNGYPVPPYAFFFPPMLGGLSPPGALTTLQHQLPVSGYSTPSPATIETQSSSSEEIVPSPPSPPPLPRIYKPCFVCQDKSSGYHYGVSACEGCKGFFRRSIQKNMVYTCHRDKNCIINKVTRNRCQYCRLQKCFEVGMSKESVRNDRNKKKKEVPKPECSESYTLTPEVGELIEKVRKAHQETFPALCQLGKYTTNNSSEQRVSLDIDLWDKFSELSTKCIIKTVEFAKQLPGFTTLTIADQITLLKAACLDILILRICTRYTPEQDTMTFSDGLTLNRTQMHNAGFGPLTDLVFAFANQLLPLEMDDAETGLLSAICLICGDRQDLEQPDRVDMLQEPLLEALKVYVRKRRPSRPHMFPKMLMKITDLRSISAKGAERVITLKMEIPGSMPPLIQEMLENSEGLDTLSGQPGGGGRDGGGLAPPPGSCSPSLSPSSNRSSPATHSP
Procedure, shortened: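 Read-out: DR5-driven reporter transcript measured by RT-PCR, 6-FAM primer extension, HpaI digest and capillary electrophoresis. Human HepG2 liver cells carry transiently transfected cis-element reporter constructs; dosing lasts 24 h. Gain or loss of signal fitted against DMSO baseline.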

Measured: AC50

OCC(CO)(CO)COCC(CO)(CO)CO
not listed: [18] | [19] | [20]
inactive: all other assays above

NC(=O)c1ccccc1Cl
active: [1] 61.2 µM | [5] 27 µM | [6] 76.4 µM | [18] 61.1 µM | [10] 67.2 µM | [17] 139 µM
not listed: [7] | [12] | [15] | [19] | [20]
inactive: all other assays above

COc1ccc(Nc2ccccc2)c(C)c1
active: [5] 139 µM | [7] 149 µM | [12] 19.6 µM
not listed: [3] | [11] | [19] | [20]
inactive: all other assays above

C=CC(C)(C)O
not listed: [4] | [7] | [19] | [20]
inactive: all other assays above

Nc1cc(Cl)c(O)c(Cl)c1
active: [19] 186 µM | [10] 136 µM | [17] 157 µM
not listed: [3] | [4] | [15] | [16] | [20]
inactive: all other assays above

CC(C)(C)c1cc(CCC(=O)NN)cc(C(C)(C)C)c1O
not listed: [3] | [4] | [12] | [15] | [19]
inactive: all other assays above

Cc1ccc(Nc2ccc(O)c3c2C(=O)c2ccccc2C3=O)cc1
active: [18] 20.3 µM
not listed: [16] | [19] | [20]
inactive: all other assays above
